The list is not random: actives were taken first. Their share in the collection is about 5.4%.
M18AAP inhibitor = PfM18AAP inhibitors, malaria aminopeptidase, primary screen, biochemical, QFRET, recombinant enzyme; M18 aspartyl aminopeptidase (Plasmodium falciparum 3D7); H-Glu-NHMec fluorogenic cleavage; inhibition, % at 7.35 µM; 290,000 compounds, 1.2% hits; AID 1822, 2009;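 active means inhibition above the campaign mean inhibition over all tested compounds plus 3 SD, cut at about 28% in these data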;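 further: 0% = plate median of test compound wells and 100% = 2 mM ZnCl2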
JMJD2C inh = inhibitors of GASC-1 histone demethylase, primary screen, biochemical, fluorescence, DELFIA europium | Lysine-specific demethylase 4C (Homo sapiens), Q9H3R0 | GST-JMJD2C(1-420) H3K9me3 demethylation | inhibition, % at 2.35 µM | 330,000 compounds, 0.069% hits;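 active means more than half of a compound's replicate wells show inhibition beyond 50%, single wells judged on their own value; inconclusive means some, but no more than half, of replicates pass 50% inhibition; inactive means no replicate passes 50% inhibition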;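 further: signal counts dimethyl H3K9 product captured on neutravidin plate; 0% = median of DMSO wells and 100% = 0.3 times that DMSO median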
Target sequence (Q9H3R0 1-420 limits assumed): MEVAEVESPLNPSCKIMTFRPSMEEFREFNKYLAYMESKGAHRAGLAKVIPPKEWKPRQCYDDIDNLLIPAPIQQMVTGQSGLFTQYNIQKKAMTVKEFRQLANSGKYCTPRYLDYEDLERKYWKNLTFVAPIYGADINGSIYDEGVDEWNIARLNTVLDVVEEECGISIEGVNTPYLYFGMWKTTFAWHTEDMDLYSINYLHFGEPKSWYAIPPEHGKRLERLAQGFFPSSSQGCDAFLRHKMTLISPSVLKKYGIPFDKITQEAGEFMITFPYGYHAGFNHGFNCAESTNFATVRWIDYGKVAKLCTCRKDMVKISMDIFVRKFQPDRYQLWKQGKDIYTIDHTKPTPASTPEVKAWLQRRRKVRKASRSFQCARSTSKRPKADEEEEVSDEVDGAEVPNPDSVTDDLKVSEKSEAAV
Exocytosis inh = LAMP-1 surface exposure blockers, TALL-104 cells – cell-based, flow cytometry, MLPCN library, primary screen | 360,000 compounds, 0.66% hits | TALL-104 LAMP-1 surface exposure; cells stimulated with thapsigargin and PMA | inhibition, % at 10 µM;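 active means inhibition above about 55%, limit read from the data; inconclusive means no clear call, values can overlap the other calls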
ALR H2O2 inh = inhibitors of human ALR sulfhydryl oxidase, primary screen, biochemical, H2O2 detection, HRP-luminol luminescence, single point; purified ALR, DTT oxidation; 290,000 compounds, 3.8% hits; inhibition, % (no concentration beside the values); AID 485317, 2010;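 active means mean replicate inhibition above about 79%, with every replicate also reaching it, limit read from the data; inconclusive means only one of the two criteria met; inactive means mean below limit and not every replicate reaching it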
Target sequence (P55789 whole entry, looked up): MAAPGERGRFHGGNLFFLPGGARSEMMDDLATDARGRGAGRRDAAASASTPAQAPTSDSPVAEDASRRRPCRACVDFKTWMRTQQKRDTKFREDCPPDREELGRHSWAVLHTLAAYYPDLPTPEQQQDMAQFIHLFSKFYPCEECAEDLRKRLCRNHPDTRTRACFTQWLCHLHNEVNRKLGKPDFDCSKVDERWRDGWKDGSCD
MIN6 prolif = inducers of MIN6 beta-cell proliferation, primary screen, ATP luminescence, uHTS; MIN6 cells proliferation, ATPlite luminescence, 48 h; cells starved in 0.2% serum; 100% = growth in 10% serum; proliferation, % at 10 µM; 330,000 compounds, 0.29% hits;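 active means compounds whose signal lies at least 3.5 SD above the mean of all wells on their plate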;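 further: 0% = DMSO-treated cells in low-serum medium and 100% = 10% serum control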
SMARCA2 act = SMARCA2 (BRM) function activators, primary screen, cell-based, luminescence, high throughput | activation, % at 9.1 µM | 370,000 compounds, 1% hits | MG213 cells, MMTV-luciferase reporter, dexamethasone, overnight | AID 652017, 2013; in the data active means activation above about 7.8%;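 further: 0% = vehicle wells and 100% = reference activator wells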
Granule exo CP1 = inhibitors of lytic granule exocytosis, confirmation, TALL-104 cells, flow cytometry, Cherry Pick01. shares compounds with Exocytosis inh. LAMP-1 externalization; stimulated with PMA plus thapsigargin. inhibition, % at 10 µM. 1,500 compounds, 11% hits; in the data active means inhibition above about 60%;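 further: 0% = stimulated vehicle wells and 100% = unstimulated wells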
* marks the source's active call; other numbers are inactive results; ? = inconclusive; · = not tested or not shown.

SMILES | M18AAP inhibitor | JMJD2C inh | Exocytosis inh | ALR H2O2 inh | MIN6 prolif | SMARCA2 act | Granule exo CP1
Cc1ccc(NS(=O)(=O)c2cc(C(=O)NCc3cccnc3)ccc2C)cc1 | 3 | 5 | 63* | -6 | -2 | -1 | -14
CN(c1ccccc1)S(=O)(=O)c1ccc(C(=O)NCCc2ccc(F)cc2)cc1 | 4 | 56 | 72* | -2 | -2 | -5 | -4
O=C(c1ccco1)N1CCN=C1SCc1c(F)cccc1Cl | 9 | -1 | -3 | 9 | -3 | 0 | ·
CCN(CC)S(=O)(=O)c1ccc(Oc2ccccc2OC)cc1 | 5 | 11 | 69* | -6 | -3 | -2 | -3
Cc1ccccc1N1C(=O)CC(Sc2nnc(-c3ccccc3)o2)C1=O (stereo unspecified) | -209 | -7 | 88* | 65 | -6 | 8 | 54
COc1cc(NC(=O)c2c(-c3ccccc3Cl)noc2C)c2ncccc2c1 | · | 2 | 82* | -8 | -4 | -2 | -7
S=c1[nH]nc(Cc2ccc(Br)cc2)n1/N=C/c1ccc(Cl)cc1 | 12 | 10 | 3 | -4 | -4 | -3 | ·
COc1ccc(C=NNc2ccc(S(=O)(=O)Nc3ccccc3C(=O)O)cc2[N+](=O)[O-])c(OC)c1 | · | 26 | 3 | 43 | -4 | · | ·
O=C(O)c1ccc(C#Cc2cccc(F)c2)cn1 | · | · | · | · | · | -5 | ·
O=C(NCC1CCCCC1)c1cccc(-c2ccc(O)cc2)c1 | 10 | -3 | 59* | 82* | -4 | -3 | -4
C/C(CC(=O)Nc1ccc2ccccc2c1)=N\NC(=O)c1cnccn1 | 7 | -3 | 2 | · | -3 | 3 | ·
O=C(C[C@H]1C/C=C\C[C@H](Cc2ccc(F)cc2)C(=O)O[C@@H](c2ccccc2)CNC1=O)N[C@@H](CO)Cc1ccccc1 | · | · | 56* | 23 | -4 | 0 | -4
Cn1c(=O)[nH]c(=O)c2c1nc(SCCN1CCCCC1)n2Cc1ccccc1 | -6 | 2 | 1 | -2 | 0 | 1 | ·
Cc1nc(N2CCN(c3ccccn3)CC2)c2c(C)c(C(=O)N3CCN(c4ccccc4F)CC3)sc2n1 | 0 | -8 | 56* | 3 | · | -1 | -11
CC(=O)Nc1ccc(NC(=O)C(C)OC(=O)CCCN=C2NS(=O)(=O)c3ccccc32)cc1 (stereo unspecified) | · | ? | 0 | -8 | -1 | -1 | ·
CC(=O)Nc1cc(-c2ccoc2)cn2c(-c3ccccc3)cnc12 | · | · | 4 | · | · | -4 | ·
Cc1ccc(-n2c(C)cc(/C=N/NC(=O)c3ccc(CN4CCOCC4)cc3)c2C)cc1 | 8 | 3 | -6 | 10 | -2 | -5 | ·
Fc1ccccc1CNc1nc(-c2cccnc2)nc2ccccc12 | 4 | 7 | 81* | -18 | 0 | 3 | -10
COC(=O)C(Cc1c[nH]c2ccccc12)NC(=O)C(=O)c1c[nH]c2ccccc12 (stereo unspecified) | 8 | -10 | 59* | 18 | -3 | -1 | -12
COc1cccc(CN(C)C(=O)c2ccc(Oc3ccccc3)cc2)c1OC | -4 | 7 | 73* | -2 | 0 | -4 | 27
O=C1CSC(=S)N1N=Cc1cccc2ccccc12 | · | · | -1 | · | · | -3 | ·
O=C1CSC(=S)N1N=Cc1cccc(OCc2ccccc2)c1 | · | · | 0 | · | · | -1 | ·
COc1ccc(CCNCc2ccc(OCc3ccccc3)cc2)cc1 | 1 | -6 | 85* | -5 | -7 | -3 | 57
COc1cccc(CNC(=O)[C@@H]2CCCN2C(=O)[C@H]2CCCCN2C(=O)c2ccccc2)c1 | · | · | -2 | · | · | 6 | ·
C[C@]12CS(=O)(=O)C[C@H]1SC(=S)N2c1ccccc1 | 25 | 11 | 2 | -13 | 1 | 0 | ·
SMILES | M18AAP inhibitor | JMJD2C inh | Exocytosis inh | ALR H2O2 inh | MIN6 prolif | SMARCA2 act | Granule exo CP1
CCCCCCNC(=O)c1cccc(-c2ccc(C)c3ccccc23)n1 | -9 | 7 | 58* | 9 | -9 | 0 | -12
CN(c1ccccc1)S(=O)(=O)c1cccc(NC(=O)c2cccc(C#N)c2)c1 | · | 3 | -1 | -3 | -4 | -2 | ·
CN1OC[C@@H]2CN(C(=O)C3CCCCC3)[C@H](c3ccc(N4CCCCC4)cc3)C[C@@H]21 | · | · | · | · | · | 1 | ·
CCOc1cccc(CN2CCCC(N3CCN(c4cccc(Cl)c4)CC3)C2)c1O (stereo unspecified) | -9 | -2 | 66* | · | -4 | 0 | -10
C=CCc1ccc(OCC(O)CN2CCC(Cc3ccccc3)CC2)c(OC)c1 (stereo unspecified) | -5 | -6 | 56* | -34 | -4 | 0 | -9
CCOC(=O)C1(Cc2ccccc2)CCCN(C2CCCC2)C1 (stereo unspecified) | -1 | 2 | 59* | · | 6 | 0 | -4
COc1ccc(CNC2CCN(Cc3ccccc3)CC2)cc1 | -7 | 10 | 60* | -25 | -2 | 4 | -3
COc1ccccc1C(=O)N/C(=C\c1cn(C)c2ccccc12)C(=O)NCCCn1ccnc1 | 8 | 4 | 67* | 8 | -1 | 0 | -7
O=C1/C(=C/c2ccco2)SC(=S)N1c1cccnc1 | 21 | 0 | -4 | · | · | -4 | ·
CCOc1ccccc1C(=O)Nc1ccc(C(=O)c2ccccc2)cc1 | -9 | -2 | 60* | 0 | -4 | -1 | -5
CCOc1ccc2[nH]c(C)c(CN3CCN(C)CC3)c(=O)c2c1 | -5 | 17 | 68* | -13 | -2 | -1 | -11
Cc1ccc(-c2nnc(N3CCCCCC3)c3ccccc23)cc1 | 4 | 1 | 66* | -4 | -4 | -2 | -12
COc1ccc(NC(=O)c2cc([N+](=O)[O-])ccc2N2CCCCC2)cc1 | 4 | -6 | 68* | 3 | 0 | 0 | -13
CCO[C@H]1OC(C(=O)NC2CC2)=C[C@@H](c2c[nH]c3ccccc23)[C@@H]1CCCO | · | -14 | 56* | · | -3 | 0 | -13
CCOC(=O)c1c(CN2CCN(c3ccccc3)CC2)oc2ccc(O)cc12 | -12 | 1 | -1 | 71 | -3 | 0 | ·
CN(C)S(=O)(=O)c1cccc(NC(=O)c2ccc(COc3ccccc3)cc2)c1 | 2 | 19 | 58* | -22 | -5 | -6 | 10
CC(C)N1CCCCC(NC(=O)Cc2ccccc2)C1=O (stereo unspecified) | · | · | · | · | · | -5 | ·
COc1ccc(C(=O)O/N=C(\N)c2ccccn2)cc1 | 4 | 3 | -8 | · | -4 | -9 | ·
